Source: PubChem BioAssay (National Center for Advancing Translational Sciences (NCATS))
Rab9 promoter act: qHTS Assay for Rab9 Promoter Activators | 2.8% of 320,000 active | Potency, µM (doses to about 9.22 µM), inactives show top-dose activation, negative = inhibition, most hits filed as activators | Huh7 Rab9 promoter-luciferase reporter, luminescence, 24 h; note: % of control where 0% means no effect; nearly all actives have a fitted effect of over 60% in size
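Steps: seed 1500 Huh7 Rab9-luc cells per well, rest 2 h at 37 °C; add compound in DMSO; incubate 24 h; add luciferase reagent, 10 min ambient; read luminescence.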
SMN2 splice enh: qHTS Assay for Enhancers of SMN2 Splice Variant Expression; Potency, µM (series often up to 46.1 µM), for the others: at the top dose activity change, positive = activation, actives largely listed as activators; HEK293 SMN2-luciferase splicing reporter, luminescence, 30-36 h; 2.8% of 210,000 active; note: % of control where 0% means no effect; nearly all actives have a fitted effect of over 55% in size
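HEK293 cells carry an SMN2 […]–luciferase reporter in which exon 7 inclusion puts luciferase in frame. Cells were plated 10-12 h before compound addition, then incubated 30-36 h at 37C. ONE-Glo luminescence was read; sodium butyrate at 4.5 mM final served as control.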
FLuc counter: qHTS profiling assay for firefly luciferase inhibitor/activator using purifed enzyme and Km concentrations of substrates (counterscreen for miR-21 project) | Luciferin 4-monooxygenase (Photinus pyralis), P08659 | purified FLuc, Km substrates, luminescence inhibition | Potency, µM (series often up to 57.5 µM), without a hit: top-dose activity change, negative = inhibition, actives largely listed as inhibitors | 6.9% of 360,000 active | AID 588342, 2011;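 note: plate controls were vehicle for no effect and reference inhibitor for full effect; nearly all actives have a fitted effect of over 55% in size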
Target sequence (P08659 whole entry, looked up): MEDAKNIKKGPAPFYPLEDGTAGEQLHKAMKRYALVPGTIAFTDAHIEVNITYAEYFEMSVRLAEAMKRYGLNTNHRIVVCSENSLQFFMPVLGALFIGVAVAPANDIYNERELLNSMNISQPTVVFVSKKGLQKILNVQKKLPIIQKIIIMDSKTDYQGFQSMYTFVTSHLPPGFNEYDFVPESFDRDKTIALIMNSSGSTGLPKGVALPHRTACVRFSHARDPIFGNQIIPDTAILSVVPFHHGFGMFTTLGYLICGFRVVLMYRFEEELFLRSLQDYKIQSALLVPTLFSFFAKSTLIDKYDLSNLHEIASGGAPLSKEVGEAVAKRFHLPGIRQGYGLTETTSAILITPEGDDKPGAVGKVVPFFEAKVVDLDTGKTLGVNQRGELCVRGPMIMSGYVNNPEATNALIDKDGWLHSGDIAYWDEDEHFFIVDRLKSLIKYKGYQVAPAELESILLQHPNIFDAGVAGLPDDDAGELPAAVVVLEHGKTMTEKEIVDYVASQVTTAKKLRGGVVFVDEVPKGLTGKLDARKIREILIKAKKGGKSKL
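Purified P. pyralis luciferase, 10 nM final, with Km-level 10 uM D-luciferin and 10 uM ATP in 50 mM Tris acetate pH 7.5, 10 mM Mg acetate, 0.01% Tween-20, 0.05% BSA; 6-point qHTS titration about 60 µM downward; luminescence read.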
ELG1 genotoxic: qHTS screen for small molecules that induce genotoxicity in human embryonic kidney (HEK293T) cells expressing luciferase-tagged ELG1; AID 504466, 2011; Potency, µM (series often up to 46 µM), for inactives: at the top dose activity change, positive = activation, most hits filed as activators; HEK293T ELG1-luciferase reporter, luminescence, 16 h; 1.3% of 330,000 active; note: % of control where 0% means no effect; nearly all actives have a fitted effect of over 60% in size
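Genotoxicity was scored as increased ELG1-luciferase reporter signal, measured by ONE-Glo luminescence (30 min, room temperature). Compound or vehicle exposure of the HEK293T reporter cells lasted 16 hr at 37°C.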
NPC1 promoter act: qHTS Assay for NPC1 Promoter Activators; Huh7 NPC1 promoter luciferase reporter, 24 h; Potency, µM (doses to about 9.22 µM), without a hit: at the top dose activation, usual class: activators; 2.4% of 320,000 active; note: % of control where 0% means no effect; nearly all actives have a fitted effect of over 60% in size
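Luminescence from an NPC1 promoter-driven luciferase reporter in stably transfected Huh7 cells was measured after 24 h compound treatment at 37 °C, followed by 10 min ambient incubation with luciferase detection reagent.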
* = called active by the depositor; ? = inconclusive; . = no result shown; [ ] = dose if it differs, or a comment. This is a sample that favours compounds with a hit; in the whole collection about 7.5% have one here. Calls come from the whole dose curve; as a rule, active = well fitted curve in the direction sought with a large enough effect; inconclusive = small, poorly fitted or top-dose-only effect, or another doubt; inactive = no such curve, though single readings can be large; an effect the other way counts as inactive or inconclusive. Potency is the fitted concentration of half-maximal effect.

SMILES	Rab9 promoter act	SMN2 splice enh	FLuc counter	ELG1 genotoxic	NPC1 promoter act
O=C(Nc1ccc2nc(-c3ccccn3)[nH]c2c1)C1CCCCC1	?	11µM*	5.4µM*	21µM*	?
COCCn1c(C)cc(C(=O)COC(=O)c2ccc(Br)o2)c1C	?	26%	1.9µM*	4.1µM*	3.2µM*
O=C(NNC(=O)C1CC=CCC1)c1ccccc1Cl (centres undefined)	29%	.	-11%	11%	25%
COc1ccc(/C=C/C(=O)NC2=NCCS2)cc1OC	4µM*	?	-11%	?	2.8µM*
O=C1c2oc3ccccc3c(=O)c2C(c2ccc(Br)cc2)N1c1ccccn1 (centres undefined)	.	.	1%	.	.
NC(=NC1CCCCC1)c1ccc(Cl)cc1	-2%	-11%	0%	-12%	-3%
COc1ccc(NC(C)=O)cc1NC(C)C(=O)Nc1cccc2ccccc12 (centres undefined)	-5%	?	-3%	-4%	-2%
O=C(Oc1ccc2ccccc2c1)C1CCC1	0%	.	24µM*	0%	-2%
COc1cccc(/C=N/Nc2nccnc2Cl)c1O	-23%	-66%	2.7µM*	2.6µM*	-18%
O=C(O)CCN1C(=S)CSC1=S	.	-10%[9.22 µM]	.	.	.
COc1ccc2[nH]c(C(=O)N/N=C/c3ccc(O)cc3O)cc2c1	-2%[1.84 µM]	.	11µM*	15%	-36%
Cn1cccc1C(=O)N1CCC2(CC1)CCN(c1ccncc1)CC2	.	-55%	.	.	.
COc1ccccc1/C=C/C(=O)Nc1cccc(C(C)=O)c1	27%	13%	11µM*	1%	20%
O=c1[nH]c(-c2ccccc2O)nc2ccccc12	.	9%	.	.	.
O=c1c2ccccc2oc2ccc(NCCCN3CCOCC3)cc12	2.8µM*	.	8.5µM*	?	2.8µM*
COc1ccc(C)c2sc(N(Cc3cccnc3)C(=O)c3cccs3)nc12	.	.	-9%	.	.
COc1cccc(OCC(O)CN2CCC(CN3C(=O)c4cccc5cccc(c45)C3=O)CC2)c1 (centres undefined)	-11%	-42%	5%	-8%	-4%
Cc1ccc(Sc2ncccc2C(=O)NCC(c2ccc(F)cc2)N2CCOCC2)c(C)c1 (centres undefined)	-3%	.	-1%	-1%	-7%
Cc1ccc(CNC(=O)Cc2c(C)c3cc4c(C)coc4cc3oc2=O)cc1	.	9%	-3%	.	.
CCOC(=O)c1c(NC(=O)C(C)Sc2cn(CCNC(=O)c3ccccc3OC)c3ccccc23)sc2c1CCC2 (centres undefined)	.	2%	-6%	.	.
Cc1cc(-c2nc(-c3ccc(C(C)(C)C)cc3)no2)no1	0.56µM*	.	3µM*	?	1µM*
O=C(O)c1ccc(NC2=Nc3cccc4cccc2c34)cc1	1.6µM*	.	?	11%	1.6µM*
Cc1c(CCC(=O)N2CCC(C(=O)NCCCCCC(=O)O)CC2)c(=O)oc2cc3oc4c(c3cc12)CCCC4	-39%	.	13µM*	9%	-3%
CC(N)(C(=O)O)c1ccc(S(=O)(=O)O)cc1 (centres undefined)	.	16%	.	.	.
O=C(CSc1nnc(NC(=O)c2c(F)cccc2F)s1)Nc1ccccc1F	23%	.	?	15%	4%
SMILES	Rab9 promoter act	SMN2 splice enh	FLuc counter	ELG1 genotoxic	NPC1 promoter act
COc1ccc2c(c1)CCc1sc(NC(=O)c3ccco3)nc1-2	?	10%	21µM*	?	25%
CCCCOC(=O)c1ccc(NC(=O)C2CCCO2)cc1 (centres undefined)	?	8%	?	15%	28%
COC(=O)c1cc2nc(-c3ccccc3)cc(C)n2n1	-1%	.	0%	-2%	-1%
COc1ccccc1NC(=O)Nc1ccc(-n2ccc(C(F)(F)F)n2)cc1	2.8µM*	.	11µM*	-1%	?
CN1CCN(c2nc3c(c(=O)[nH]c(=O)n3C)n2Cc2ccc(Cl)cc2)CC1	-2%	.	5%	12%	2%
COc1ccccc1C(CNc1ccc(S(=O)(=O)N2CCCC2)cc1[N+](=O)[O-])N(C)C (centres undefined)	11%	.	-1%	-14%	2%
COc1ccc(-n2ccnc(NCc3ccccc3OC)c2=O)cc1	.	.	5%	.	.
